In all, about 5,500 compounds went through this assay and about 2,000 (36%) were called active. Not shown: some 18% with an inconclusive outcome. Cut-off read from the data, not from the text of the source: active = normalized growth mostly below about 0.91 (no sharp cut-off); inconclusive = no clear call, values can overlap the other calls; inactive = mostly above about 0.92. Some of the results follow.
Assay: chemical genetic growth profiling, strain panel (AID 1159580);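 note: tested at 20 µM; growth read once vehicle control cultures reached saturation at 30 °C; 1 = growth at the plate median or of vehicle wells; lower values mean less growth of the strain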
Conditions: S. cerevisiae deletion strains, growth OD

Measured: normalized growth

OC(CCN1CCCCC1)(c1ccccc1)C1CC2C=CC1C2 (centres undefined)
inactive: locus YAL021C, strain ccr4, active compounds read low 1.01 | locus YAL026C, strain drs2, active compounds read low 1 | locus YAL030W, strain snc1, active compounds read low 1.02 | locus YBL061C, strain skt5, active compounds read low 1.02 | locus YBR009C, strain hhf1, active compounds read low 0.985 | locus YBR023C, strain chs3, active compounds read low 0.999 | locus YBR171W, strain sec66, active compounds read low 1 | locus YBR231C, strain swc5, active compounds read low 0.999 | locus YBR279W, strain paf1, active compounds read low 0.99 | locus YCL011C, strain gbp2, active compounds read low 1.01 | locus YCL016C, strain dcc1, active compounds read low 1.04 | locus YCL061C, strain MRC1, active compounds read low 0.996 | locus YCL069W, strain vba3, active compounds read low 0.977 | locus YCR088W, strain abp1, active compounds read low 1 | locus YDL005C, strain med2, active compounds read low 1 | locus YDL040C, strain nat1, active compounds read low 1 | locus YDR001C, strain nth1, active compounds read low 0.997 | locus YDR069C, strain doa4, active compounds read low 1.02 | locus YDR137W, strain rgp1, active compounds read low 1.01 | locus YDR159W, strain sac3, active compounds read low 0.992 | locus YDR195W, strain ref2 1.01 | locus YDR297W, strain sur2, active compounds read low 1 | locus YDR334W, strain swr1, active compounds read low 0.965 | locus YDR335W, strain msn5, active compounds read low 1 | locus YDR392W, strain spt3, active compounds read low 1.03 | locus YEL003W, strain gim4, active compounds read low 0.993 | locus YEL037C, strain rad23, active compounds read low 0.988 | locus YEL061C, strain CIN8 (second series), active compounds read low 0.983 | locus YER015W, strain faa2, active compounds read low 1 | locus YER016W, strain bim1, active compounds read low 1.03 | locus YER111C, strain swi4, active compounds read low 1 | locus YER155C, strain BEM2 (second series), active compounds read low 1.01 | locus YFR010W, strain ubp6, active compounds read low 0.966 | locus YGL167C, strain pmr1, active compounds read low 1 | locus YGL173C, strain kem1, active compounds read low 1.01 | locus YGL227W, strain vid30, active compounds read low 0.989 | locus YGL240W, strain doc1, active compounds read low 0.994 | locus YGL253W, strain hxk2, active compounds read low 1.01 | locus YHR013C, strain ard1, active compounds read low 1.03 | locus YHR027C, strain rpn1, active compounds read low 0.991 | locus YHR030C, strain SLT2, active compounds read low 0.977 | locus YHR079C, strain IRE1, active compounds read low 0.996 | locus YHR142W, strain chs7, active compounds read low 1 | locus YJL092W, strain hpr5, active compounds read low 1.01 | locus YJL095W, strain BCK1 (second series), active compounds read low 1 | locus YJL095W, strain BCK1, active compounds read low 0.996 | locus YJL115W, strain asf1, active compounds read low 0.984 | locus YJL129C, strain trk1, active compounds read low 0.987 | locus YJL154C, strain vps35, active compounds read low 0.987 | locus YJL164C, strain tpk1, active compounds read low 0.997 | locus YJL166W, strain qcr8, active compounds read low 0.982 | locus YJR066W, strain TOR1, active compounds read low 0.935 | locus YKL160W, strain elf1, active compounds read low 1.03 | locus YKR026C, strain gcn3, active compounds read low 0.987 | locus YKR091W, strain srl3, active compounds read low 1 | locus YLL001W, strain dnm1, active compounds read low 0.993 | locus YLL026W, active compounds read low 0.997 | locus YLL041C, strain sdh2, active compounds read low 1.03 | locus YLR027C, strain aat2, active compounds read low 1 | locus YLR113W, strain HOG1, active compounds read low 0.987 | locus YLR221C, strain rsa3, active compounds read low 0.993 | locus YLR258W, strain gsy2, active compounds read low 0.998 | locus YLR262C, strain YPT6 (second series), active compounds read low 0.984 | locus YLR320W, strain mms22, active compounds read low 0.979 | locus YLR342W, strain FKS1, active compounds read low 1.01 | locus YLR357W, strain rsc2, active compounds read low 0.995 | locus YLR370C, strain arc18, active compounds read low 1.01 | locus YLR384C, strain iki3, active compounds read low 1.01 | locus YML120C, strain ndi1, active compounds read low 0.981 | locus YMR058W, strain fet3, active compounds read low 1 | locus YMR125W, strain sto1, active compounds read low 0.985 | locus YMR129W, active compounds read low 1 | locus YMR205C, strain PFK2, active compounds read low 1.01 | locus YMR231W, strain pep5, active compounds read low 0.995 | locus YNL071W, strain lat1, active compounds read low 0.985 | locus YNL183C, strain NPR1, active compounds read low 0.951 | locus YNL209W, strain ssb2, active compounds read low 0.995 | locus YNL248C, strain rpa49, active compounds read low 1 | locus YNL322C, strain KRE1 (second series), active compounds read low 0.995 | locus YNR049C, strain mso1, active compounds read low 1.01 | locus YOR001W, strain rrp6, active compounds read low 0.949 | locus YOR070C, strain gyp1, active compounds read low 0.989 | locus YOR080W, strain dia2, active compounds read low 1 | locus YOR083W, strain WHI5, active compounds read low 1.03 | locus YOR106W, strain vam3, active compounds read low 0.995 | locus YOR231W, strain MKK1, active compounds read low 0.991 | locus YOR265W, strain rbl2, active compounds read low 1.01 | locus YOR270C, strain vph1, active compounds read low 0.929 | locus YOR290C, strain snf2, active compounds read low 1.06 | locus YPL051W, strain arl3, active compounds read low 1.01 | locus YPL078C, strain atp4, active compounds read low 1.02 | locus YPL106C, strain sse1, active compounds read low 1.05 | locus YPL240C, strain hsp82, active compounds read low 0.982 | locus YPL256C, strain CLN2, active compounds read low 0.978

— PubChem BioAssay AID1159580 (chemical genetic matrix, 2015)
